Results published in PubChem BioAssay (NCATS).
“And” between values parts separate entries of the source, which are not always exact repeats. Identical values can stand only once. Inconclusive results are not listed. Some structures have more than one record in an assay (separate samples or runs), and their calls can disagree. The source made the active and inactive calls. Unless noted, calls follow the shape of the dose curve; as a rule, active = well fitted curve in the direction sought with a large enough effect; inconclusive = small, poorly fitted or top-dose-only effect, or another doubt; inactive = no such curve, though single readings can be large; an effect the other way counts as inactive or inconclusive.

How the values were obtained:
[1] = S16 Schwann cell viability assay (CellTiter-Glo assay) (AID 624031);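 also: native untransfected S16 rat Schwann cells; cellular ATP luminescence as a viability measure; plate controls were DMSO-treated cells for no effect and cell-free wells for full effect; nearly all actives have a fitted effect of over 70% in size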
In short: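 Concentration-effect curves come from CellTiter-Glo luminescence of S16 rat Schwann cells after 24 h compound exposure. Each reading was normalized to DMSO wells (0%) and wells without cells, and curves were ranked by r2 and response magnitude.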

[2] = S16 Schwann cell PMP22 intronic element firefly luciferase assay (AID 624032);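 also: plate controls were DMSO for no effect and PTC124 positive control mean for full effect; nearly all actives have a fitted effect of over 30% in size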
In short: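 Rat S16 Schwann cells stably carrying a PMP22 intronic element-driven Fluc reporter were seeded overnight, then exposed to compounds for 24 h at 37 °C. Luminescence was normalized to PTC124 (positive control) and DMSO (0% activity).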

[3] = S16 Schwann cell PMP22 intronic element beta-lactamase assay (AID 624044; calls by dose curve;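 also: 0% = DMSO and -100% = potassium clavulanate positive control; nearly all actives have a fitted effect of over 15% in size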)
In short: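 Rat S16 Schwann cells with beta-Lac driven by a PMP22 intronic element, compound-treated 24 h at 37 °C. LiveBLAzer FRET B/G read: 460 nm normalized to potassium clavulanate vs DMSO; 535 nm FRET as viability; concentration-effect curves classified.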

[4] = biological target: Glutaminase kidney isoform, mitochondrial (Homo sapiens) (UniProt O94925); assay: qHTS for Inhibitors of Glutaminase (GLS): LOPAC Validation (AID 624146);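 also: glutamate product detected by oxidase and peroxidase coupled Amplex red fluorescence gain; % is scaled to controls: 0 for no effect and ±100 for the full control effect; nearly all actives have a fitted effect of over 60% in size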
Sequence of Glutaminase kidney isoform, mitochondrial (Homo sapiens) (O94925 whole entry, looked up, canonical isoform): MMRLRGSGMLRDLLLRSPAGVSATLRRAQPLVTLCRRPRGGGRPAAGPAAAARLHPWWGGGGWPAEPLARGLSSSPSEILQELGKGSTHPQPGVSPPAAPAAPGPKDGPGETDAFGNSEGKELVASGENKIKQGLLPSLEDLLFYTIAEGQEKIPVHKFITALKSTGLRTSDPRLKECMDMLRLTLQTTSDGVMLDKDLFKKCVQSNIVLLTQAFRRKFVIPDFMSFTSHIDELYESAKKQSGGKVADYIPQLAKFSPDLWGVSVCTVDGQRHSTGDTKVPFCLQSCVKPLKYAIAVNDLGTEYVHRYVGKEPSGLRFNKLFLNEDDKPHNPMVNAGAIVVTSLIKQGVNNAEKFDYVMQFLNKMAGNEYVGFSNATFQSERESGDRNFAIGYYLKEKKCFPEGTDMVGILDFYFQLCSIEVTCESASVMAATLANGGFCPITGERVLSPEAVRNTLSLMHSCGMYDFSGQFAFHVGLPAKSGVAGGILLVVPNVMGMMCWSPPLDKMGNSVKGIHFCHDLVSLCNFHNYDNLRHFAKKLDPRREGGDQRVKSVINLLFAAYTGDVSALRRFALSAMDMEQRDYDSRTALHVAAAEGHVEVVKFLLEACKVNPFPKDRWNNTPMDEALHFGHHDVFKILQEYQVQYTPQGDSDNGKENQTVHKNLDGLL
In short: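 hKGA; 45 mM KH2PO4 pH 8.2 + 0.02% Tween-20; cpd via pin tool; 1 mM Gln soln; GluOx/HRP/Amplex Red; RT 30 min; fluor. t0 & final.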

[5] = qHTS of Trypanosoma Brucei Inhibitors: LOPAC Validation (AID 624147); also: 0% is about no effect
In short: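 Assay buffer: 50 mM TEA pH 7.2, 100 mM KCl, 10 mM MgCl2, 0.05% BSA, 0.01% Tween-20. Pyruvate kinase from T. brucei plus substrate met compound, then ADP (130 uM final). Luminescence was read post 45 min RT.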

[6] = biological target: Glucagon-like peptide 1 receptor (Homo sapiens) (UniProt P43220); assay: qHTS of GLP-1 Receptor Agonists: LOPAC Validation (AID 624148);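 also: 0% is about no effect; higher luminescence signal means agonism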
Sequence of Glucagon-like peptide 1 receptor (Homo sapiens) (P43220 whole entry, looked up): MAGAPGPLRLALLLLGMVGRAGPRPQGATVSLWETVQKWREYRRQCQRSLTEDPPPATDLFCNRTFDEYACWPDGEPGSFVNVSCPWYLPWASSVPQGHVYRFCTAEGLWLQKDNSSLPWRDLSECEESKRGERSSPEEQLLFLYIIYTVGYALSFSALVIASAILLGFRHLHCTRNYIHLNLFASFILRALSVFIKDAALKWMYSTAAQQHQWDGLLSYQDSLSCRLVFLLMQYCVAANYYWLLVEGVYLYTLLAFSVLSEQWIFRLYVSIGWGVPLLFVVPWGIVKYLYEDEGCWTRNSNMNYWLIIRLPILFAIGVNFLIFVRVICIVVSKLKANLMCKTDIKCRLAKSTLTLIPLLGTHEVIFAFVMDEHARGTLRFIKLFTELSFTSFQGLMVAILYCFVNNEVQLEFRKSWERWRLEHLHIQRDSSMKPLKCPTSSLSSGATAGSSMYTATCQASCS
In short: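 HEK293 cells stably co-expressing a cAMP-responsive luciferase reporter and a hypersensitive GLP-1R were plated 12 h at 37 °C and exposed to compounds for 4-6 hr at 37 °C, 5% CO2. Luminescence was read 12 min after adding detection reagent.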

[7] = qHTS of Nrf2 Activators: LOPAC Validation (AID 624149); also: 0% is about no effect
In short: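 Luminescence read-out of ARE-luciferase activation: AREc32_Fluc cells treated with compounds for 24 hr at 37 deg C, then lysed with Steady-Glo for 30 min at room temperature before reading.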

[8] = HTS Assay for Allosteric Antagonists of the Human D2 Dopamine Receptor: Hit Validation in HTRF (AID 624455);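 also: stable D1 dopamine receptor cell line scored for blocking the D1 response; % is scaled to controls: 0 for no effect and ±100 for the full control effect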
In short: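 First, antagonism was screened by calcium flux in a force-coupled, inducible Hek293 Trex D2 line challenged with EC80 dopamine. Hits then went into an HTRF assay in cells stably expressing D1, testing inhibition of the D1 response.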

[9] = Cytotoxicity counterscreen for NFkB agonists and antagonists (AID 624476);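 also: cells exposed to compound for 48 hours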; also: potency is read from the fitted curve at half-maximal effect
[10] = qHTS Assay for Identification of Small Molecule Agonists for NFkB Signaling Pathway. (AID 624478);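 also: compounds tested together with TNF alpha at its EC50 of 10 pM; 0% is about no effect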
In short: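 ME-180 cervical carcinoma, stable NFkB-RE beta-lactamase reporter; 1000 cells/well, overnight attachment; cpd + TNF alpha 10 pM final, 5 h 37 C; LiveBLAzer 2 h RT; FRET 460/530 nm, ex 405 nm.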

[11] = qHTS Assay for Identification of Small Molecule Antagonists for NFkB Signaling Pathway. (AID 624479; calls by dose curve;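 also: pathway stimulated with TNF alpha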; also: potency is read from the fitted curve at half-maximal effect)
[12] = Cell Proliferation Assay against the TMD8 Cell Line (AID 651645); settings: TMD8 DLBCL cell line proliferation/viability; at 46.1 µM (top of the series);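 also: cells exposed to compound for 48 h before reading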
In short: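 Luminescent ATP read-out (CellTiter-Glo, 15 min RT) after 48 h compound exposure of log-growing TMD8 cells at 37C; percent activity scaled between DMSO as 100% and 9.2 uM bortezomib final as 0%.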

[13] = Cell Proliferation Assay against the HBL1 Cell Line (AID 651646); settings: HBL1 DLBCL cells; at 46.1 µM (top of the series);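 also: cells exposed to compound for 48 h before reading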
In short: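 500 log-phase HBL1 cells per well in phenol red-free RPMI with 5% FBS were treated with compounds for 48 h at 37 °C, 5% CO2. Viability was read by CellTiter-Glo luminescence, normalized to DMSO (100%) and 9.2 uM bortezomib final (0%).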

[14] = Cell Proliferation Assay against the TMD8 Cell Line (Caspase readout at 16 hrs) (AID 651712); also: potency is read from the fitted curve at half-maximal effect
In short: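 TMD8 cells (500/well) in phenol-red-free RPMI with glutamine, 5% FBS, were exposed to compounds for 16 h at 37 °C. Caspase 3/7 activation was read by Caspase-Glo luminescence; percent activity normalised to DMSO (0%) and 9.2 uM bortezomib final (100%).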

[15] = qHTS assay for small molecule agonists of the antioxidant response element (ARE) signaling pathway (AID 651741; active = well fitted activation curve with a large enough effect in the signal ratio; the % refers to the signal ratio; also: potency is read from the fitted curve at half-maximal effect; as to activation: % of control where 0% means no effect)
In short: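 Compounds in DMSO are pinned onto HepG2 ARE-bla cells (2,000/well) that were preincubated 5 h; plates stay 16 h at 37 C, then beta-lactamase activity is detected with LiveBLAzer B/G substrate by fluorescence.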

[16] = qHTS assay for small molecule activators of the p53 signaling pathway (AID 651743; active = well fitted activation curve with a large enough effect in the signal ratio, not every such curve was filed as active; the % refers to the signal ratio; also: % of control where 0% means no effect); settings: HCT-116 p53RE-bla, beta-lactamase FRET ratio, 16 h; stronger effect = higher value
In short: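 Cell-based beta-lactamase reporter (p53 response elements, HCT-116 background). After a 5-hour preincubation, cells received compound for 16 hours at 37 C; substrate development ran 2 hours at room temperature.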

[17] = qHTS assay for small molecule activators of the nuclear factor-kappa B (NF-kB) signaling pathway (AID 651749; active = well fitted activation curve with a large enough effect in the signal ratio; the % refers to the signal ratio; also: % of control where 0% means no effect); settings: NF-kB-bla ME-180 cells, beta-lactamase FRET ratio, 16 h; stronger effect = higher value
In short: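 Screening used 2,000 ME-180 reporter cells per well exposed to pinned compound (23 nL) or DMSO; after 16 hr at 37C, beta-lactamase expression under NF-kB control was assessed through FRET.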

[18] = qHTS assay for small molecule disruptors of the mitochondrial membrane potential - 1 hr assay (AID 651754; calls by dose curve; also: % is scaled to controls: 0 for no effect and ±100 for the full control effect; nearly all actives have a fitted effect of over 35% in size)
In short: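 HepG2, 2,000 cells/well, overnight attachment; cpd or DMSO 1 hr, 37C/5% CO2; Mito-MPS dye 30 min, 37C; fluorescence monomer (490/535) and aggregate (540/590).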

[19] = qHTS assay for small molecule disruptors of the mitochondrial membrane potential - 5 hr assay (AID 651755; calls by dose curve; also: % is scaled to controls: 0 for no effect and ±100 for the full control effect; nearly all actives have a fitted effect of over 40% in size)
In short: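 HepG2 cells, attached overnight at 37C, were exposed to compound or DMSO for 5 hr at 37C, 5% CO2. Mito-MPS dye was then added for 30 min, and fluorescence read at 490/535 nm (monomers) and 540/590 nm (aggregates).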

[20] = biological target: Tumor necrosis factor (Homo sapiens) (UniProt P01375); assay: qHTS assay to identify small molecules that stimulate Tumor Necrosis Factor-alpha (TNF-alpha) secretion (AID 651757; active = well fitted curve in the direction sought with a large enough effect in the signal ratio; the % refers to the signal ratio; also: 0% is about no effect)
Sequence of Tumor necrosis factor (Homo sapiens) (P01375 whole entry, looked up): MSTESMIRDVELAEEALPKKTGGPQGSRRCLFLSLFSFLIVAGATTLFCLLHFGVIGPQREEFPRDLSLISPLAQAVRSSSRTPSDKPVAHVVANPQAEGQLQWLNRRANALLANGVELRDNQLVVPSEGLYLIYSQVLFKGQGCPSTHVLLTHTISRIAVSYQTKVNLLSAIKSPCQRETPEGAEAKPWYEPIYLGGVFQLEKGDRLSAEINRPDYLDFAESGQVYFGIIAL
In short: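 Read-out is HTRF, a TR-FRET sandwich of cryptate- and XL665-labeled anti-TNF-alpha antibodies detecting cytokine secreted by THP-1 cells. Cells had been incubated with test compounds at 37 C for 17 hrs beforehand.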

In the case of `CS(=O)(=O)c1ccc(C2=C(c3ccccc3)C(=O)OC2)cc1`, the outcome [1] is reported as “inactive”, the Potency [2] is reported as “inactive” and the Potency [3] is reported as “inactive”.

For `C[C@H]1O[C@@H](n2cc(F)c(=O)[nH]c2=O)[C@H](O)[C@H]1O`, the outcome [4] was “inactive”, the outcome [5] was “inactive” and the outcome [6] was “inactive”. For the same compound, the outcome [7] was “inactive” and the outcome [8] was “inactive”.

With `COc1c(C)cnc(Cn2cnc3c(Cl)nc(N)nc32)c1C` the Potency [9] was “inactive”, the outcome [10] was “inactive” and the Potency [11] was 0.0211 µM (active). The viability (% of control) [12] was 13.8% and the viability, percent of control [13] was 59.9%.

In the case of `COc1ccc2c(c1)CC[C@H]1[C@@H]2CC[C@]2(C)[C@@H](NCCCCCCN3C(=O)C=CC3=O)CC[C@H]12`, the Potency [9] is reported as “inactive”, the outcome [10] is reported as “inactive” and the Potency [11] is reported as “inactive”. For the same compound, the viability (% of control) [12] was 15.9% and the viability, percent of control [13] was 33.1%.

In the case of `Cc1nn(Cc2ccccc2Cl)c(C)c1CN(C)CC(O)COc1ccc(Cl)cc1` (stereo unspecified), the Potency [9] is reported as “inactive”, the outcome [10] is reported as “inactive” and the Potency [11] is reported as “inactive”. It also gave a viability (% of control) [12] of 9.51% and a viability, percent of control [13] of 2.62%.

With `N#Cc1c(N(CC(=O)O)CC(=O)O)sc(C(=O)O)c1CC(=O)O` the outcome [1] was “inactive”, the Potency [2] was “inactive” and the Potency [3] was “inactive”.

In the case of `O=C(O)Cc1cccc(OCCCN(Cc2cccc(C(F)(F)F)c2Cl)CC(c2ccccc2)c2ccccc2)c1`, the Potency [9] is reported as 26.4 µM (active), the viability (% of control) [12] is reported as 8.71% and the viability, percent of control [13] is reported as 12.9%.

In the case of `Cc1ccc(C(=O)N(CCCN)[C@@H](c2nc3cc(Cl)ccc3c(=O)n2Cc2ccccc2)C(C)C)cc1`, the Potency [9] is reported as 23.5 µM (active), the outcome [10] is reported as “inactive” and the viability (% of control) [12] is reported as 0.587%. The viability, percent of control [13] was 1.66%.

For `Cc1c(C(=O)Nc2ccc(N3C[C@@H](C)O[C@@H](C)C3)nc2)cccc1-c1ccc(OC(F)(F)F)cc1`, the outcome [10] was “inactive”, the viability (% of control) [12] was 48.4% and the viability, percent of control [13] was 32.3%.

For `Cc1cccc(Nc2nc(N[C@@H]3CCCC[C@H]3N)ncc2C(N)=O)c1`, the Potency [9] was “inactive”, the outcome [10] was “inactive” and the viability (% of control) [12] was 2.81%. The viability, percent of control [13] was 2.69%.

For `CN(C)CCN(C)C(=O)c1ccc(NC(=O)Nc2ccc(-c3nc(N4CCOCC4)c4ccn(CC(F)(F)F)c4n3)cc2)cc1`, the Potency [9] was 4.18 µM (active), the outcome [10] was “inactive” and the viability (% of control) [12] was 0.807%. The viability, percent of control [13] was 1.25%.

For `CCN(CC)CCCCNc1nc2cc(Cl)c(Cl)cc2nc1-c1ccc(-c2cccs2)s1`, the outcome [10] was “inactive”, the Potency [11] was 11.9 µM (active) and the viability (% of control) [12] was 1.61%. The viability, percent of control [13] was 1.92% and the Potency [14] was “inactive”.

In the case of `CNC(=O)c1cc(Oc2ccc(NC(=O)Nc3ccc(Cl)c(C(F)(F)F)c3)c(F)c2)ccn1`, the Potency [9] is reported as 5.26 µM (active), the outcome [10] is reported as “inactive” and the Potency [11] is reported as 5.95 µM (active). The viability (% of control) [12] was 3.02%, the viability, percent of control [13] was 4.87% and the Potency [14] was “inactive”.

In the case of `COc1ccc(CCN(C)CCCOc2ccc(S(=O)(=O)c3[nH]c4ccccc4c3C(C)C)cc2)cc1OC`, the outcome [10] is reported as “inactive”, the viability (% of control) [12] is reported as 4.97% and the viability, percent of control [13] is reported as 7.05%.

With `CCCCc1ccc(NS(=O)(=O)c2ccc(C)c(C(=O)N3CCN(c4cccc(C)c4C)CC3)c2)cc1` the Potency [9] was 20.9 µM (active), the Potency [11] was 16.8 µM (active) and the viability (% of control) [12] was 9.89%. For the same compound, the viability, percent of control [13] was 6.19% and the Potency [14] was 20.9 µM (active).

In the case of `CCCCCCCCCCCCCC(=O)N[C@H](CO)[C@H](O)c1ccc([N+](=O)[O-])cc1`, the outcome [10] is reported as “inactive”, the Potency [11] is reported as 29.8 µM (active) and the viability (% of control) [12] is reported as 4.37%. For the same compound, the viability, percent of control [13] was 21.7%.

With `Cn1cc(-c2ccc3nnc(Sc4ccc5ncccc5c4)n3n2)cn1` the Potency [9] was “inactive”, the Potency [11] was “inactive” and the viability (% of control) [12] was 74.4%. The viability, percent of control [13] was 119% and the Potency [14] was “inactive”.

For `CC(=O)NCCC(=O)N[C@@H](CCC(N)=O)C(=O)N[C@@H](CO)C(=O)N[C@@H](CCC(N)=O)C(=O)N[C@@H](CCC(N)=O)C(=O)N[C@H](C(=O)N[C@@H](Cc1ccccc1)C(=O)N[C@]1(C)CCCCCCC=CCCC[C@@](C)(C(=O)N[C@@H](CCC(N)=O)C(=O)N[C@@H](CC(N)=O)C(N)=O)NC(=O)[C@H](CC(C)C)NC(=O)[C@H](CC(C)C)NC(=O)[C@@H](CCCNC(=N)N)NC(=O)[C@H](Cc2c[nH]c3ccccc23)NC(=O)[C@H](CC(C)C)NC(=O)[C@H](CC(N)=O)NC1=O)[C@H](C)O`, the outcome [10] was “inactive”, the viability (% of control) [12] was 22.4% and the viability, percent of control [13] was 3.58%. The Potency [14] was “inactive”.

For `Nc1ccc(-c2ccc3ncc4ccc(=O)n(-c5cccc(C(F)(F)F)c5)c4c3c2)cn1`, the Potency [9] was 0.833 µM (active), the outcome [10] was “inactive” and the Potency [11] was 4.73 µM (active). For the same compound, the viability (% of control) [12] was 9.02%, the viability, percent of control [13] was 8.06% and the Potency [14] was 0.118 µM (active).

With `CNC(=O)c1cc(COc2nnc(Nc3ccc(Cl)cc3)c3ccoc23)ccn1` the Potency [11] was 26.6 µM (active), the viability (% of control) [12] was 39.7% and the viability, percent of control [13] was 6.77%.

In the case of `C[C@@H]1C[C@H]2[C@@H]3CCC4=CC(=O)C=C[C@]4(C)[C@@]3(F)[C@@H](O)C[C@]2(C)[C@@]1(O)C(=O)CO`, the Potency [15] is reported as 42.2 µM (active) and inactive, the activation [16] is reported as -3.68% (inactive) and -5.63% (inactive) and the activation [17] is reported as -2.02% (inactive) and -1.92% (inactive). For the same compound, the outcome [18] was “inactive”, the outcome [19] was “inactive” and the outcome [20] was “inactive”.
